# Results as given in PubChem BioAssay AID504329 (Southern Research Specialized Biocontainment Screening …, 2011).
# The campaign covered roughly 340,000 compounds. About 1,000 (0.29%) were called active. Cut-off read from the data, not from the text of the source: inconclusive = inhibition above about 27% without an active follow-up result; inactive = below that. The list is a sample of the results. Measured potencies and affinities stand elsewhere.
# Assay: NS1A inhibition, H1N1 influenza, cell based functional assay (AID 504329)
# Settings: percent inhibition, at 12.5 µM, stronger effect = higher value
row,SMILES,inhibition
1,CS(=O)(=O)Nc1ccccc1C(=O)OCC(=O)N1CCC(c2ccccc2)=N1,-6.95% (inactive)
2,O=C(CCS(=O)(=O)c1ccccc1)Nc1nc(-c2cccs2)cs1,-56.6% (inactive)
3,O=C(CCS(=O)(=O)c1ccc(F)cc1)Nc1nc(-c2ccncc2)cs1,-5.43% (inactive)
4,O=C(CCS(=O)(=O)c1ccccc1)Nc1nc(-c2ccc(F)cc2)cs1,-4.12% (inactive)
5,Cc1ccc(S(=O)(=O)CCC(=O)Nc2nc(-c3ccccn3)cs2)cc1,7.88% (inactive)
6,CC(C)Oc1ccc(S(=O)(=O)N2CCCCC2)cc1NC(=O)CN1C(=O)NC(C)(C2CC2)C1=O (stereo not given),-3.52% (inactive)
7,O=C(C1CCN(S(=O)(=O)c2ccccc2)CC1)N1CCCCCC1,12.9% (inactive)
8,CC(C)(C)C(=O)CSc1nc2ncc(Br)cc2[nH]1,0.51% (inactive)
9,Cc1ccc(NC(=O)c2cn(-c3cccc(C)n3)cn2)cc1,-6.72% (inactive)
10,C/C(=N/NC(=O)c1cn(-c2cccc(C)n2)cn1)c1ccc(C)cc1,3.85% (inactive)
11,Cc1cccc(-n2cnc(C(=O)N/N=C/c3ccccc3)c2)n1,-4.63% (inactive)
12,COC(=O)c1ccc(NC(=O)c2cn(-c3cccc(C)n3)cn2)cc1,-7.7% (inactive)
13,COc1ccc(OC)c(NC(=O)COC(=O)[C@H](Cc2ccccc2)NC(=O)c2ccco2)c1,-3.78% (inactive)
14,O=C(c1ccc(Cn2c(=S)[nH]c3ccc(N4CCOCC4)cc3c2=O)cc1)N1CCN(c2ccc(F)cc2)CC1,-6.32% (inactive)
15,COc1cc(CN(C)C)cc(C=O)c1O,1.87% (inactive)
16,Nc1nc2cc(Br)ccc2o1,-24.5% (inactive)
17,COc1cc(C(C)=O)ccc1OCC(=O)Nc1cc(Cl)ccc1-n1cncn1,-5.4% (inactive)
18,O=C(NCC(=O)N(c1ccc(F)cc1)C(C(=O)NC1CCCC1)c1cccnc1)c1cccs1 (stereo not given),-7.6% (inactive)
19,O=C(CN1C(=O)c2cccnc2Oc2ccc(Cl)cc21)N1CCCC1,-12.6% (inactive)
20,O=C1c2ccccc2CN1CCNS(=O)(=O)c1ccc2ccccc2c1,0.05% (inactive)
21,CCN(Cc1nc2cc(Cl)ccc2c(=O)[nH]1)C(=O)c1cc2c(s1)CCCCC2,-9.24% (inactive)
22,CC1(C(=O)NCc2cc(F)cc(C(F)(F)F)c2)C=CC2(CCCCC2)N1C(=O)c1ccccc1 (stereo not given),-9.29% (inactive)
23,CS(=O)(=O)N(CC(=O)NCC1CCCO1)Cc1ccc(Cl)cc1 (stereo not given),-3.33% (inactive)
24,O=C(NNc1c2ccccc2nc2ccccc12)c1ccccc1Cl,-1.62% (inactive)
25,O=C(NNc1c2ccccc2nc2ccccc12)c1ccccc1O,-2.01% (inactive)
